# According to PubChem BioAssay AID1942 (Johns Hopkins Ion Channel Center, 2009):
# Among all 2,400 compounds or so, about 580 (24%) were called active.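 Rule for the calls: active = activity change at or above the mean plus 3 SD of buffer wells without dofetilide, per plate; inactive = the rest.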 The list is a sample of the results.
# Biological target: Potassium voltage-gated channel subfamily KQT member 2 (Rattus norvegicus) (UniProt O88943)
# Test: KCNQ2 potentiation in CHO cells – cell-based, FluxOR thallium flux, counter-screen for hERG block protector project, confirmation (AID 1942);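 note: normalized value minus buffer-control mean plus three SD of buffer wells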
# Details: FluxOR thallium flux fluorescence, at 10 µM, stronger effect = higher value
# Chain of Potassium voltage-gated channel subfamily KQT member 2 (Rattus norvegicus) (O88943 whole entry, looked up): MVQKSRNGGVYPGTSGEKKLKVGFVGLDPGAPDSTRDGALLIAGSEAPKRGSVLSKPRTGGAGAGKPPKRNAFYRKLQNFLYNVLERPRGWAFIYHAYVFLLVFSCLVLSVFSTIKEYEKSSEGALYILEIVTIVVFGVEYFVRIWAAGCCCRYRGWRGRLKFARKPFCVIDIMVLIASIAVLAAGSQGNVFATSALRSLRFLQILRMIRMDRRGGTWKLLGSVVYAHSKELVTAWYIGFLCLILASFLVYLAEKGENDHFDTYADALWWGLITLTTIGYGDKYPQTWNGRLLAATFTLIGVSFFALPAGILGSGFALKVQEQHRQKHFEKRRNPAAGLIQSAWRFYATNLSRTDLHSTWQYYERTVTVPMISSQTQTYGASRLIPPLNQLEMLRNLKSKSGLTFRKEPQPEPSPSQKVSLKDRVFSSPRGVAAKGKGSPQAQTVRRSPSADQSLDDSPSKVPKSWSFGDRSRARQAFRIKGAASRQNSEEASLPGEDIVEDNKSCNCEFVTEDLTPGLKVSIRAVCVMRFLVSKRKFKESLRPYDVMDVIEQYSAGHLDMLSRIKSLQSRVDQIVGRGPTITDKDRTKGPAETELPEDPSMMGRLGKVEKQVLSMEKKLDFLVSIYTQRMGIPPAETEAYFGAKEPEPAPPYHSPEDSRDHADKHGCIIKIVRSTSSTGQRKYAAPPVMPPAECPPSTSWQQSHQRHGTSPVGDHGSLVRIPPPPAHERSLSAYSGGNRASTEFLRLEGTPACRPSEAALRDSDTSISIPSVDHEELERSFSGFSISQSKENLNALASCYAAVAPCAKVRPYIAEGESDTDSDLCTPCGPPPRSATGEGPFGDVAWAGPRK
row,Compound,"activity change, less the hit threshold"
1,CCOC(=O)N1CCN(C(=O)c2ccc(CN(c3ccc(C)c(C)c3)S(C)(=O)=O)cc2)CC1,-15.6% (inactive)
2,O=C(Cn1c(=O)oc2ccccc21)Nc1ccc(F)c(F)c1,-17.1% (inactive)
3,CCC(=O)Nc1ccc(N2CCOCC2)c(S(=O)(=O)Nc2ccc(OC)cc2)c1,-22.6% (inactive)
4,Cc1ccc(-n2nc(C)c3c2OC(N)=C(C#N)C3c2ccoc2)cc1 (stereo not drawn),-13.7% (inactive)
5,CN(C)c1oc(-c2ccccc2[N+](=O)[O-])nc1C#N,-6.7% (inactive)
6,N#CCCn1cc(/C=N/NC(=O)c2ccncc2)c(-c2ccc(F)cc2)n1,-4.3% (inactive)
7,Cn1c(CNC(=O)c2ccccc2F)nnc1SCc1nc2ccccc2c(=O)[nH]1,-4.7% (inactive)
8,COc1ccccc1C(=O)NCc1ccc2c(c1)OCO2,-21.4% (inactive)
9,CCC1=NN(C(=O)c2ccc(Cl)cc2)C(O)(c2ccccc2)C1 (stereo not drawn),-23.9% (inactive)
10,CC(C)OC(=O)C1CC(C)(O)C(=O)C(C(=O)OC(C)C)C1c1ccc([N+](=O)[O-])cc1 (stereo not drawn),-20.5% (inactive)
11,Cc1cc(C)nc(SCc2nnc(SCC(=O)Nc3nc(-c4ccccc4)cs3)n2-c2ccccc2)n1,-11% (inactive)
12,O=[N+]([O-])c1cc(Cl)cc(/C=N/NC(=S)Nc2ccc(S(=O)(=O)N3CCOCC3)cc2)c1O,29.8% (active)
13,Cc1n[nH]c(C)c1CCNC(=O)C1CCC(=O)N(Cc2ccccc2F)C1 (stereo not drawn),-14% (inactive)
14,Brc1ccc(C2=CC(c3ccco3)n3nnnc3N2)cc1 (stereo not drawn),-16.3% (inactive)
15,CS(=O)(=O)N1CCN(c2ccccc2NC(=O)Nc2cccc(Cl)c2)CC1,-24.2% (inactive)
16,COc1ccc(CCNC(=O)C(=O)Nc2ccc3c(c2)OCO3)cc1OC,-19% (inactive)
17,CCOc1ccc(-c2cccc(NC(=O)c3ccc(Br)o3)c2)nn1,-30.4% (inactive)
18,CC(C)Cn1c(=S)[nH]c2cc(Cl)ccc21,6.5% (active)
19,Nc1cccc(Oc2cnccn2)c1,-17.9% (inactive)
20,Cc1c(-c2ccn[nH]2)cc(NC(=O)c2ccc(Cl)cc2)c(=O)n1N,-24.4% (inactive)
21,COc1ccc(C(=O)NNC(=O)C(=O)Nc2cccc3ccccc23)cc1,59.1% (active)

row,Compound,"activity change, less the hit threshold"
1,CC1(OC(=O)c2ccc(Cl)nc2)C(=O)C=C2C=C(c3ccc(C#N)cc3)OC=C2C1=O (stereo not drawn),-15.2% (inactive)
2,N#Cc1ccc(-c2ccc(OCC(=O)Nc3cccnc3)cc2)cc1,-9.1% (inactive)
3,Cc1cc(C(=O)NP(=O)(N2CCOCC2)N2CCOCC2)c(C)n1-c1ccc(Br)cc1,-22% (inactive)
4,Cc1ccc(NC(=O)COc2cccnc2[N+](=O)[O-])cc1S(=O)(=O)N1CCOCC1,-18.2% (inactive)
5,O=S(=O)(Nc1nc(-c2sccc2Cl)cs1)c1cc(Cl)ccc1Cl,105% (active)
6,COc1ccc(CCNS(=O)(=O)c2csc(C(N)=O)c2)cc1OC,-18.8% (inactive)
7,O=C(NC(=S)NC1CCCc2ccccc21)c1ccco1 (stereo not drawn),7% (active)
8,O=C(COc1ccc(Cl)cc1Cl)NC(=S)Nc1ccccc1C(=O)O,-12.7% (inactive)
9,COc1ccc(Cc2c(O)nc(SCC(C)C)[nH]c2=O)cc1,-20.7% (inactive)
10,O=c1c(-c2cccc3ccccc23)[n+]([O-])c2ccccc2n1O,5.6% (active)
11,Nc1nonc1-n1nnc(C(=O)N/N=C/c2ccccn2)c1-c1ccccc1,-18.1% (inactive)
12,O=c1c2[nH]c3ccccc3c2nc2n1CCCS2,9.5% (active)
13,Cc1ccc(C)c2sc(NC(=O)c3nc4ccccc4s3)nc12,-7.3% (inactive)
14,CC(=O)c1cc(N2CCC(C(=O)O)CC2)ccc1[N+](=O)[O-],-24.9% (inactive)
15,COc1cc(OC)c(C2=NOC(C(=O)Nc3ccc4c(c3)OCO4)C2)cc1Cl (stereo not drawn),-22.1% (inactive)
16,O=C(NC(=S)Nc1ccccc1)c1cncc(C#Cc2ccccc2)c1,-13% (inactive)
17,CCOc1ccc(N=Nc2ccc(O)c3ncccc23)cc1,-5.6% (inactive)
18,Cc1ccc(S(=O)(=O)N2CCOCC2)cc1NC(=O)COC(=O)c1cccnc1Cl,-22.8% (inactive)
19,COc1ccc(CS(=O)(=O)CC2(O)CCN(C(=O)c3cccc(C(F)(F)F)c3)CC2)cc1,-25.4% (inactive)
20,Cc1nc2ccc(C(=O)O)cc2[nH]1,-10.4% (inactive)
21,CSc1nc(-c2ccco2)cc(C(F)(F)F)c1C#N,-9.1% (inactive)

row,Compound,"activity change, less the hit threshold"
1,Cc1nn(CC(=O)Nc2ccc(C(=O)N3CCCC3)cc2)c(=O)c2ccccc12,11.5% (active)
2,O=C1N2CCSC2=NC1(NS(=O)(=O)c1ccccc1)C(F)(F)F (stereo not drawn),-12% (inactive)
3,O=C(NC(=S)N(CC1CCC1)CC1CCCO1)c1cccc([N+](=O)[O-])c1 (stereo not drawn),39.6% (active)
4,CCc1ccc2[nH]c(O)c(N=Nc3nc(-c4ccccc4)cs3)c2c1,-16.3% (inactive)
5,CCOC(=O)c1c(SCC(=O)Nc2nc(C)cs2)nc(=O)[nH]c1C,-17.9% (inactive)
6,O=C(NC(=S)N1CCN(c2ccc(Cl)cc2[N+](=O)[O-])CC1)c1cccs1,2.3% (active)
7,Cc1ccc(Cl)cc1NC(=O)COC(=O)c1ccccc1O,-21.1% (inactive)
8,CC[C@@H](C(=O)[C@@H](C)[C@@H](O)[C@H](C)CCc1ccc(C)c(O)c1C(=O)O)[C@H]1O[C@](CC)([C@H]2CC[C@](O)(CC)[C@H](C)O2)C[C@@H]1C,155% (active)
9,CC1CCCC(C)N1S(=O)(=O)c1ccc(NC(=O)CCn2cnc3ccccc3c2=O)cc1 (stereo not drawn),-11.1% (inactive)
10,COCCNC(=O)C(c1ccc(C)o1)N(Cc1ccc(OC)cc1)C(=O)Cn1nnc2ccccc21 (stereo not drawn),19.1% (active)
11,O=[N+]([O-])c1ccc(O)c2ncccc12,22.1% (active)
12,Cc1ccc(/C=N/Nc2ccc(C(=O)O)cc2)o1,-9.1% (inactive)
13,Cn1c(O)c(N=Nc2nc(-c3ccccc3)cs2)c2ccccc21,67.2% (active)
14,COc1ccc(S(=O)(=O)N2CCN(C(=O)CNC(=O)c3ccc4c(c3)OCO4)CC2)cc1,-12.9% (inactive)
15,S=c1nc(-c2ccccc2)[nH]n1-c1ccccc1,51.8% (active)
16,Cc1cc([N+](=O)[O-])c(C)cc1-c1ccc(/C=N/NC(=O)Cn2nnnc2N)o1,-10% (inactive)
17,Cc1ccc(C(=O)NC(=S)Nc2ccccc2C(F)(F)F)cc1,-24.5% (inactive)
18,Cc1ccc(C2C(C#N)=C(N)OC3=C2C(=O)CC(C)(C)C3)s1 (stereo not drawn),-16.9% (inactive)
19,CSc1nc2c(c(=O)[nH]1)C(c1ccc(F)cc1)CC(=O)N2 (stereo not drawn),-16.4% (inactive)
20,CCNC(=S)Nc1scc(-c2ccccc2)c1C(=O)OCC,10.6% (active)
21,O=C(CN1C(=O)COc2ccccc21)NNC(=O)Nc1ccccc1F,-21.5% (inactive)
